# An excerpt weighted towards active compounds, which were near 1.5% of everything screened.
# Mtb MbtI inh – blocks the Mycobacterium tuberculosis siderophore enzyme MbtI. P9WFX0. purified MbtI enzyme, fluorescence intensity read-out. inhibition, % (no concentration beside the values). hit rate 0.89% among 100,000. AID 493033; in the data active = inhibition mostly above about 56%, no sharp cut-off; inactive = mostly below about 77%
# AID504770 – growth inhibitors of E. coli YBA685 in a screen for V. cholerae RctB (chromosome II replication) inhibitors; AID 504770; z-score (test concentration not listed); hit rate 0.27% among 130,000; E. coli YBA685 rctB-dependent plasmid, OD600 growth, 3 h; stronger effect = lower value; in the data active = z-score below about -2, passing the limit was not always enough
# Polio RdRp inh – poliovirus RNA polymerase inhibition; hit rate 0.66% among 150,000; P03300; poliovirus polymerase elongation, fluorescence polarization; stronger effect = lower value; % elongation, % (compound at 16.7 µg/mL); in the data active = % elongation below about 90%
# Mtb MenB inh – inhibitors of Mycobacterium tuberculosis MenB enzyme | P9WNP5 | MenB enzyme assay, absorbance read-out | inhibition, % (concentration not given with the values) | hit rate 0.43% among 100,000; in the data active = inhibition above about 21%, passing the limit was not always enough
# Target sequence (P9WNP5 whole entry, looked up): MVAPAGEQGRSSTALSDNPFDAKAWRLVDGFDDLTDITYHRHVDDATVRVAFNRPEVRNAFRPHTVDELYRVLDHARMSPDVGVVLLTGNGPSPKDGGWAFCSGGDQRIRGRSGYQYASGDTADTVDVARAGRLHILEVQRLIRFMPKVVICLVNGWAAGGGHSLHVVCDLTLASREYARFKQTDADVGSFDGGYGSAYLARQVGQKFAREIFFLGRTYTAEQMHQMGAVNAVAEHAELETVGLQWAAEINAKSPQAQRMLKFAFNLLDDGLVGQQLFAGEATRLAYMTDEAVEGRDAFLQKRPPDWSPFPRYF
# Numbers without * were called inactive; · = no result shown; ! = a repeat was not active.
SMILES,Mtb MbtI inh,AID504770,Polio RdRp inh,Mtb MenB inh
COC(=O)N/N=C1/C(=O)c2cccc3cccc1c23,-1,0.4,99,-9
O=C1C=CC(=O)N1c1ccc(N2CCOCC2)cc1,93*,-0.3,101,-42
C=C1C(C(=O)Nc2ccccc2N2CCOCC2)C1C(=O)Nc1ccccc1N1CCOCC1 (configuration not stated),-11,0.25,103,-26
Cc1nn(-c2ccccc2)c(C)c1N=Cc1c(O)ccc2ccccc12,·,1.9,118,-23
Cc1nc2ccccc2c(=O)[nH]1,-1,-0.7,96,14
Cn1cnnc1SCc1ccc(C(=O)n2ncc(C#N)c2N)cc1,-10,-0.9,88*,-4
NC(=O)CNC(=O)c1ccc(C(F)(F)F)cc1,35,-0.3,105,-5
Cc1nc2nc(C(F)(F)F)[nH]c2cc1Br,70*,0.4,104,-32
CC(=O)N1CCCCC1c1cccnc1.O=[N+]([O-])O.[Ag] (configuration not stated),·,-5.5*,60*,-36
CN1C(=O)C(=Cc2ccccc2OCc2ccccc2)C(=O)N(C)C1=S,77,2.1,100,-25
NS(=O)(=O)c1ccc(CCn2c(=S)[nH]c3ccccc3c2=O)cc1,7,-0.35,100,3
COc1cc2cc3c4cc(OC)c(OC)cc4cc[n+]3c(C)c2cc1OC,55,-0.35,88*,3
CCOC(=O)CC(=O)c1c[nH]c2ccccc12,·,-2.2*,112,-19
Nn1c(Cc2cccs2)nc2ccccc2c1=O,2,0,102,-51
CCOc1ccc(/C=C(\C#N)C(=O)Nc2sc3c(c2C(=O)OC)C(C(=O)OC)CC3)cc1OC (configuration not stated),·,·,73*,·
O=C(Sc1ccc(Cl)cc1)N1CCOCC1,·,0.7,·,·
Cc1cccc(C(=O)c2c(N3CCOCC3)[nH]c(=O)c3ccccc23)c1,0,-1.4,68*,-25
O=c1[nH]c(=S)[nH]c(C(F)(F)F)c1Cc1ccc(Cl)c(Cl)c1,-9,0.1,103,1
O=C(CSc1nnnn1Cc1ccccc1)c1ccccc1,-2,-0.05,101,-28
CC1Cc2scc[n+]2-c2ccccc2N1C=O (configuration not stated),·,-0.55,105,100*
COC(=O)c1sc(=S)n(-c2cccc(Cl)c2)c1N,94*,-0.85,95,-24
CN1C(=O)c2ccccc2N2C(=O)CCC12C(=O)O (configuration not stated),-3,-0.25,101,7
Cc1ccc(-c2csc(Nc3ccc(C(=O)O)cc3)n2)c(C)c1,·,0.3,90*,-20
COc1ccccc1NC(=O)CSCC(N)=O,95*,1.1,102,-24
NS(=O)(=O)c1ccc(NC(=O)CS)cc1,76*,-1.5,99,-94
SMILES,Mtb MbtI inh,AID504770,Polio RdRp inh,Mtb MenB inh
CC1CCCC(C)N1C(=O)COc1ccc(-c2nnco2)cc1 (configuration not stated),7,0.3,105,-6
O=C1NCCc2c(OCC(=O)N3CCCC3)cccc21,-4,1.4,104,-23
O=C1CSc2sc(=S)sc2S1,47,-0.8,88*,-121
CC(C)c1ccc(NC(=O)COn2nnc3ccccc32)cc1,-3,-1.1,99,·
Cc1cc2nc(-c3ccc(NC(=O)c4ccccc4F)cc3)oc2cc1C,·,·,24*,·
COc1cc(NC(=O)c2ccco2)c(OC)cc1NC(=O)CCC(=O)NC1CCN(Cc2ccccc2)CC1,-16,-1.4,104,-45
COCc1c(CN)cnc(C)c1N,77,-0.8,104,-62
Nc1ccc(N2CCOCC2)c(N)c1,35,0.25,56*,-43
O=C(CSc1ccccn1)N1CCCc2ccccc21,·,1.6,101,4
O=C(c1ccc(NS(=O)(=O)c2ccc(Cl)s2)cc1)N1CCN(C(=O)c2cccs2)CC1,18,1.9,101,-2
CCn1c(CCC(=O)N2CCN(c3ccccn3)CC2)nc2cc(S(N)(=O)=O)ccc21,103,0.05,55*,-1
Cc1ccc(-c2[nH]nc3c2C(c2ccccc2)C2=C(CC(C)(C)CC2=O)N3)cc1 (configuration not stated),21,3,102,-53
Nc1c(C(=O)N2CCCC2)nnn1-c1ccc(F)cc1,3,-0.8,101,-48
CCCC(=O)n1c(=S)oc2cc(Cl)ccc21,·,-1.3,95,-11
NC1CCN(C(=O)NC2CCCCC2)CC1,-3,-0.2,101,24*
CCn1nccc1NC(=O)Cc1ccc(Cl)cc1,7,-0.3,102,-7
NC(=S)N/N=C1/C(=O)c2cccc3cccc1c23,76*,-1.1,100,-13
CC1(C)CC(=NOC(=O)c2ccccc2)CC(C)(C)N1[O],0,0.05,101,-12
O=C(Nc1cc(C(F)(F)F)cc(C(F)(F)F)c1)C(=S)N1CCCCC1,·,0.9,76*,1
CCN(CCC#N)c1ccc(/C=C(\C#N)C(=O)NC(C)C)c(C)c1,18,0.8,125,-494
Cc1ccc(N2CCN(C(=O)Nc3cn(CC(C)C)c(=O)c4ccccc34)CC2)c(C)c1,·,·,68*,·
CC(C)(CNc1nsc2ccccc12)N1CCOCC1,50,-0.85,89*,2
COC(=O)c1c(-c2cccs2)csc1NC(=O)COc1ccc(C(C)(C)C)cc1,·,·,80*,·
COc1ccc(/C=C(\C#N)c2ccc(C)cc2)cc1,·,-0.95,·,·
CNC(=O)C1C2C=CC3(O2)C1C(=O)N(C1CC1)C3C(=O)NCc1ccc(OC)cc1 (configuration not stated),-4,-0.45,102,48*
SMILES,Mtb MbtI inh,AID504770,Polio RdRp inh,Mtb MenB inh
CC(NC(=O)c1ccc(F)cc1)C(=O)O (configuration not stated),49,0.75,102,38*
O=C1c2ccccc2-c2onc3ccc(Oc4c(F)c(F)c(F)c(F)c4F)c1c23,-5,-2.2*,102,3
COc1ccc(C(NC(=O)/C=C\c2ccco2)c2cc(OC)c(OC)cc2Br)cc1OC (configuration not stated),26,-0.15,98,-13
Cc1ccccc1OCCSc1nnc(-c2cccs2)o1,·,·,109,·
S=c1[nH]nc(Cc2ccccc2)n1Cc1ccccc1,62*!,0,103,-6
COc1ccc(CCN2C(=O)CC(=O)NC2=S)cc1OC,27,-0.35,100,-121
CCCSc1nc(-c2ccc(OC)cc2)cc(-c2ccccc2OC)c1C#N,·,·,88*,·
N#CSc1ccc(N)cc1,6,-1.5,99,·
Cc1cc2nc(N3C(=N)SCC3=O)sc2cc1C,2,0.35,106,-54
CC(C)(C)OC(=O)/C(C#N)=C/c1ccc(C#N)cc1,-10,0.3,104,1
O=S(=O)(c1cccc(Cl)c1Cl)N1CCN(c2ncccn2)CC1,4,1.9,106,-3
CCn1c(SCCC#N)nnc1-c1ccncc1,2,-0.1,102,31*
Cc1csc(=Nc2ccccc2F)n1/N=C/c1ccncc1,1,-0.3,83*,-22
CN(C)c1ccc(/C=C2\C(=O)N(c3ccccc3)N=C2C(=O)O)cc1,-49,-0.05,99,-243
O=C(Nc1ccc2nc(C3CC3)n(Cc3ccccc3)c(=O)c2c1)C1CC1,10,-0.7,101,33*

# Screening data (PubChem)
